Source: PubChem BioAssay AID1159580 (chemical genetic matrix, 2015)
Several values for one entry are separate records, joined by “and”; a condition that tells them apart may be missing. Identical values can stand only once. Hit rate of the full screen: of about 5,500 compounds, about 2,000 (36%) were called active. Not shown: some 18% with an inconclusive outcome. Rule as the data show it: active = normalized growth mostly below about 0.91 (no sharp cut-off); inconclusive = no clear call, values can overlap the other calls; inactive = mostly above about 0.92. The list shows a part of the results.

Assay: chemical genetic growth profiling, strain panel (AID 1159580);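 also: tested at 20 µM; growth read once vehicle control cultures reached saturation at 30 °C; 1 = growth at the plate median or of vehicle wells; lower values mean less growth of the strain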
Settings: S. cerevisiae deletion strains, growth OD

Measured: normalized growth

CCOC(=O)c1c(C)cc(O)cc1O
active: locus YAL030W, strain snc1, stronger effect = lower value 0.928 | locus YBR009C, strain hhf1, stronger effect = lower value 0.896 | locus YBR231C, strain swc5, stronger effect = lower value 0.897 | locus YCL011C, strain gbp2, stronger effect = lower value 0.891 | locus YDL134C, strain PPH21, stronger effect = lower value 0.874 | locus YDL185W, strain tfp1, stronger effect = lower value 0.896 | locus YDL192W, strain arf1, stronger effect = lower value 0.896 | locus YDR001C, strain nth1, stronger effect = lower value 0.909 | locus YDR101C, strain arx1, stronger effect = lower value 0.915 | locus YDR318W, strain mcm21, stronger effect = lower value 0.893 | locus YDR388W, stronger effect = lower value 0.916 | locus YDR502C, strain sam2, stronger effect = lower value 0.844 | locus YER015W, strain faa2, stronger effect = lower value 0.924 | locus YER110C, stronger effect = lower value 0.882 | locus YER155C, strain BEM2 (second series), stronger effect = lower value 0.857 | locus YGL078C, strain dbp3, stronger effect = lower value 0.912 | locus YGL086W, strain mad1, stronger effect = lower value 0.883 | locus YGL240W, strain doc1, stronger effect = lower value 0.887 | locus YGL248W, strain PDE1, stronger effect = lower value 0.877 | locus YGR135W, strain pre9, stronger effect = lower value 0.823 | locus YHR027C, strain rpn1, stronger effect = lower value 0.917 | locus YHR079C, strain IRE1 (second series), stronger effect = lower value 0.919 | locus YHR094C, strain hxt1, stronger effect = lower value 0.919 | locus YHR142W, strain chs7, stronger effect = lower value 0.866 | locus YHR200W, strain rpn10, stronger effect = lower value 0.864 | locus YIR030C, strain dcg1, stronger effect = lower value 0.913 | locus YJL095W, strain BCK1 (second series), stronger effect = lower value 0.917 | locus YJL164C, strain tpk1, stronger effect = lower value 0.903 | locus YJL168C, strain set2, stronger effect = lower value 0.931
0.787 (active) and 0.917 (inactive): locus YJL095W, strain BCK1, stronger effect = lower value
inactive: locus YAL021C, strain ccr4, stronger effect = lower value 0.924 | locus YAL026C, strain drs2, stronger effect = lower value 0.946 | locus YBL061C, strain skt5, stronger effect = lower value 0.94 | locus YBR021W, strain FUR4, stronger effect = lower value 1.01 | locus YBR023C, strain chs3, stronger effect = lower value 0.922 | locus YBR171W, strain sec66, stronger effect = lower value 0.904 | locus YBR229C, strain ROT2, stronger effect = lower value 0.941 | locus YBR279W, strain paf1, stronger effect = lower value 0.947 | locus YCL016C, strain dcc1, stronger effect = lower value 0.921 | locus YCL029C, strain bik1, stronger effect = lower value 0.92 | locus YCL069W, strain vba3, stronger effect = lower value 0.939 | locus YCR088W, strain abp1, stronger effect = lower value 0.934 | locus YDL005C, strain med2, stronger effect = lower value 0.921 | locus YDL035C, strain GPR1, stronger effect = lower value 0.973 | locus YDL040C, strain nat1, stronger effect = lower value 0.94 | locus YDL074C, strain BRE1, stronger effect = lower value 0.923 | locus YDL101C, strain DUN1, stronger effect = lower value 0.917 | locus YDR069C, strain doa4, stronger effect = lower value 0.916 | locus YDR137W, strain rgp1, stronger effect = lower value 0.905 | locus YDR159W, strain sac3, stronger effect = lower value 0.887 | locus YDR162C, strain NBP2, stronger effect = lower value 0.87 | locus YDR195W, strain ref2 0.981 | locus YDR297W, strain sur2, stronger effect = lower value 0.93 | locus YDR334W, strain swr1, stronger effect = lower value 0.922 | locus YDR335W, strain msn5, stronger effect = lower value 0.935 | locus YDR392W, strain spt3, stronger effect = lower value 0.831 | locus YEL003W, strain gim4, stronger effect = lower value 0.947 | locus YEL037C, strain rad23, stronger effect = lower value 0.937 | locus YEL061C, strain CIN8 (second series), stronger effect = lower value 0.937 | locus YER016W, strain bim1, stronger effect = lower value 0.946 | locus YER111C, strain swi4, stronger effect = lower value 0.937 | locus YER155C, strain BEM2, stronger effect = lower value 0.927 | locus YER167W, strain BCK2, stronger effect = lower value 0.941 | locus YFR010W, strain ubp6, stronger effect = lower value 0.92 | locus YGL167C, strain pmr1, stronger effect = lower value 0.922 | locus YGL173C, strain kem1, stronger effect = lower value 0.928 | locus YGL227W, strain vid30, stronger effect = lower value 0.937 | locus YGL253W, strain hxk2, stronger effect = lower value 0.918 | locus YGR252W, strain gcn5, stronger effect = lower value 0.937 | locus YHR013C, strain ard1, stronger effect = lower value 0.941 | locus YHR030C, strain SLT2, stronger effect = lower value 0.93 | locus YHR079C, strain IRE1, stronger effect = lower value 0.918 | locus YHR129C, strain ARP1, stronger effect = lower value 0.924 | locus YIL066C, strain RNR3, stronger effect = lower value 0.951 | locus YIL073C, strain SPO22, stronger effect = lower value 0.888 | locus YIL125W, strain kgd1, stronger effect = lower value 0.945 | locus YJL092W, strain hpr5, stronger effect = lower value 0.923 | locus YJL115W, strain asf1, stronger effect = lower value 0.939 | locus YJL129C, strain trk1, stronger effect = lower value 0.929 | locus YJL134W, strain LCB3, stronger effect = lower value 0.931 | locus YJL154C, strain vps35, stronger effect = lower value 0.922 | locus YJL166W, strain qcr8, stronger effect = lower value 0.908 | locus YJL187C, strain SWE1 (second series), stronger effect = lower value 0.878 | locus YJL187C, strain SWE1, stronger effect = lower value 0.931 | locus YJR043C, strain POL32, stronger effect = lower value 0.965
